“And” between values parts separate entries of the source, which are not always exact repeats. Equal values may be shown once. In all, about 16,000 compounds went through this assay and about 5,700 (36%) were called active. About 24% were inconclusive and are not listed. The list shows a part of the results. Values without a mark were called inactive. Calls follow the shape of the dose curve; as a rule, active = well fitted curve in the direction sought with a large enough effect; inconclusive = small, poorly fitted or top-dose-only effect, or effect the other way; inactive = no such curve, though single readings can be large or run the other way.
biological target: Cytochrome P450 1A2 (Homo sapiens) (UniProt P05177); test: Cytochrome panel assay with activity outcomes; settings: recombinant CYP, pro-luciferin dealkylation, luminescence, p450-cyp1a2; series mostly up to 57.1 µM
% is scaled to controls: 0 for no effect and ±100 for the full control effect.

Chain of Cytochrome P450 1A2 (Homo sapiens) (P05177 whole entry, looked up): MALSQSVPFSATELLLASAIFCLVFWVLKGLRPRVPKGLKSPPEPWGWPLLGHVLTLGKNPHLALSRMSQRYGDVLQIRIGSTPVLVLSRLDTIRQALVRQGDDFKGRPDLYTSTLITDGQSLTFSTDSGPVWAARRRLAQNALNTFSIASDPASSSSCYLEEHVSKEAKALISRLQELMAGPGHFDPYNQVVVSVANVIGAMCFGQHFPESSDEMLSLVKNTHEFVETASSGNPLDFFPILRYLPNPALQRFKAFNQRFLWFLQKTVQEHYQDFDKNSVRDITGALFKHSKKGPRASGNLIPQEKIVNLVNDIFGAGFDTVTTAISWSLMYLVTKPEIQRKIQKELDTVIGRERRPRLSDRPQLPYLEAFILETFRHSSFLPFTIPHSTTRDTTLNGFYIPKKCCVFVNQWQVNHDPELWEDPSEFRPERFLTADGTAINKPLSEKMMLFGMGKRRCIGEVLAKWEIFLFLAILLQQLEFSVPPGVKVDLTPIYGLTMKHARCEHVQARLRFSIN

How did the AC50 turn out when `CC(C)(C)NC(=O)CN(Cc1cccs1)C(=O)CCC(=O)Nc1nccs1` was run?
Its AC50 is “inactive”.

For `CCCCNCCOCCOc1ccc(C)cc1[N+](=O)[O-]`, which AC50 is on record?
The AC50 was 0.794 µM (active).

`O=C(NCCN1CCCCC1)c1ccc(I)cc1` was tested. Which AC50 did it give?
The AC50 was 25.1 µM (active).

`CSc1ccc2c(c1)[C@H](N1CCN(C)CC1)Cc1ccccc1S2` was tested. Which AC50 did it give?
Its AC50 is 31.6 µM (active).

Which AC50 does the source give for `Cc1cccc(C)c1OC[C@H](C)N` here?
The AC50 was 2.51 µM (active) and 398 nM (active).

Which AC50 does the source give for `CCOc1ccc(C(F)(F)F)cc1NC(=O)c1ccc(OC)c([N+](=O)[O-])c1` here?
Its AC50 is 3.55 µM (active).

`CCCC[C@@H]1C[C@H]1C(NC(=O)c1cccs1)c1ccc(Cl)cc1` (stereo partly drawn) was tested. Which AC50 did it give?
Its AC50 is 1 µM (active).

How did the AC50 turn out when `N#Cc1c(-c2ccccc2)ccnc1Oc1ccccc1` was run?
The AC50 was 1.12 µM (active).

With `O=[N+]([O-])c1cccc(-c2nc(-c3ccncc3)no2)c1` as the compound, how does the AC50 read?
Its AC50 is 0.631 µM (active).

With `COc1ccc(/C=N/NC(=O)c2ccn[nH]2)cc1COc1ccc(F)cc1` as the compound, how does the AC50 read?
Its AC50 is 8.91 µM (active).

With `O=S(=O)(c1ccccc1)N1CCC2(CCN(C(c3ccccc3)c3ccccc3)CC2)CC1` as the compound, how does the AC50 read?
Its AC50 is “inactive”.

How did the activity, negative = inhibition turn out when `O=C1C[C@@H](O)[C@@H](O)[C@H]2[C@@H]3C(=O)N(c4cccc(Oc5ccccc5)c4)C(=O)[C@@H]3CC[C@H]12` was run?
Its activity, negative = inhibition is 0.387% [at 11.4 µM] and -5.49% [at 11.4 µM].

`COc1cccc(Nc2ncc3ncc(=O)n(Cc4cccs4)c3n2)c1` was tested. Which AC50 did it give?
The AC50 was 1.58 µM (active).

Which AC50 does the source give for `O=C1c2ccccc2-c2n[nH]c3cccc1c23` here?
The AC50 was 0.0158 µM (active).

How did the AC50 turn out when `COc1cccc(N2CCN(C(=O)Nc3ccc4c(c3)NC(=O)CO4)CC2)c1` was run?
Its AC50 is “inactive”.

`CC1(C)O[C@H]2[C@@H](c3[nH]nc4c(=O)[nH]c(=O)[nH]c34)OC[C@H]2O1` was tested. Which activity, negative = inhibition did it give?
Its activity, negative = inhibition is -11.5% [at 11.4 µM].

How did the AC50 turn out when `COc1ccc(CC(=O)NC(=S)Nc2ccc(S(=O)(=O)NC(C)(C)C)cc2)cc1` was run?
The AC50 was “inactive”.

Which AC50 does the source give for `CCn1c(SCC(=O)Nc2sc3c(c2C(N)=O)CCC(C)C3)nnc1-c1ccco1` (stereo not drawn) here?
The AC50 was 12.6 µM (active).

With `Cn1c(=O)c2cn(-c3ccccc3)cc2n(C)c1=O` as the compound, how does the AC50 read?
The AC50 was 1.78 µM (active).

How did the AC50 turn out when `N#Cc1ccc(C(=O)Nc2ccc(N3CCN(C(=O)c4ccco4)CC3)cc2)c(F)c1` was run?
The AC50 was “inactive”.

`COc1ccc(/C=C2\OC(=O)c3c(OC)cccc32)cc1OC` was tested. Which AC50 did it give?
The AC50 was 3.16 µM (active).

`CC(C)=CCC/C(C)=C/CO/N=C1/C[C@@H](O)[C@@H](O)[C@@H]2[C@H]3C(=O)N(c4ccc(F)cc4F)C(=O)[C@@H]3CC[C@H]12` was tested. Which activity, negative = inhibition did it give?
The activity, negative = inhibition was -0.361% [at 11.4 µM].

For `CC(C)(N)C(=O)N[C@@H]1C(=O)N2[C@@H]1SC(C)(C)[C@H]2C(=O)O`, which activity, negative = inhibition is on record?
Its activity, negative = inhibition is 4.41% [at 2.29 µM].

`Cc1ccccc1NC(=O)/C(=C/c1ccccc1)c1ccccc1` was tested. Which AC50 did it give?
Its AC50 is 5.01 µM (active).

`COc1ccc2nc(SCC(=O)Nc3ccc4c(c3)OCCO4)[nH]c2c1` was tested. Which AC50 did it give?
Its AC50 is 5.62 µM (active).

`CO/N=C\[C@@H](OC)[C@H](C)/C=C\CC(=O)OC` was tested. Which activity, negative = inhibition did it give?
Its activity, negative = inhibition is -3.46% [at 11.4 µM].

For `COc1ccc([N+](=O)[O-])cc1COc1ccc2c(-c3ccccc3)cc(=O)oc2c1`, which AC50 is on record?
The AC50 was “inactive”.

How did the AC50 turn out when `Cc1cc2nnc(SCC(=O)N3CCN(c4ccccc4)CC3)n2c(N)n1` was run?
The AC50 was “inactive”.
